One may read the inhibition as the relative decrease from the control value, in per cent.

From ChEMBL document CHEMBL1961873, “Compounds: GSK PKIS; Assays: Nanosyn kinase panel” (2012) come the findings set out here.

The test system of assay [1] is Tyrosine-protein kinase ABL1 (Homo sapiens), P00519 [T315I]. Particulars: at 1 µM.
Assay [2] relates to Tyrosine-protein kinase ABL1 (Homo sapiens), P00519 [Y253F]. As to conditions: at 0.1 µM.
The test system is the same in assay [3]. As to conditions: at 1 µM.
For assay [4], the target named is Tyrosine-protein kinase ABL1 (Homo sapiens) (UniProt P00519). Particulars: at 0.1 µM.
Assay [5] has the same target. Particulars: at 1 µM.
Assay [6] deals with ALK tyrosine kinase receptor (Homo sapiens) (UniProt Q9UM73). Particulars: at 0.1 µM.
Assay [7] has the same target. Particulars: at 1 µM.
For assay [8], the target named is Tyrosine-protein kinase ABL2 (Homo sapiens) (UniProt P42684). Particulars: at 0.1 µM.
The target is the same in assay [9]. Particulars: at 1 µM.
Assay [10] concerns the target Tyrosine-protein kinase receptor UFO (Homo sapiens) (UniProt P30530). As to conditions: at 0.1 µM.
Assay [11] shares this target. Particulars: at 1 µM.
The target of assay [12] is Tyrosine-protein kinase Blk (Homo sapiens) (UniProt P51451). As to conditions: at 0.1 µM.
For assay [13] the target is unchanged. As to conditions: at 1 µM.
Assay [14] deals with T1, Cytoplasmic tyrosine-protein kinase BMX (Homo sapiens) (UniProt P51813).
T1 sequence (whole entry): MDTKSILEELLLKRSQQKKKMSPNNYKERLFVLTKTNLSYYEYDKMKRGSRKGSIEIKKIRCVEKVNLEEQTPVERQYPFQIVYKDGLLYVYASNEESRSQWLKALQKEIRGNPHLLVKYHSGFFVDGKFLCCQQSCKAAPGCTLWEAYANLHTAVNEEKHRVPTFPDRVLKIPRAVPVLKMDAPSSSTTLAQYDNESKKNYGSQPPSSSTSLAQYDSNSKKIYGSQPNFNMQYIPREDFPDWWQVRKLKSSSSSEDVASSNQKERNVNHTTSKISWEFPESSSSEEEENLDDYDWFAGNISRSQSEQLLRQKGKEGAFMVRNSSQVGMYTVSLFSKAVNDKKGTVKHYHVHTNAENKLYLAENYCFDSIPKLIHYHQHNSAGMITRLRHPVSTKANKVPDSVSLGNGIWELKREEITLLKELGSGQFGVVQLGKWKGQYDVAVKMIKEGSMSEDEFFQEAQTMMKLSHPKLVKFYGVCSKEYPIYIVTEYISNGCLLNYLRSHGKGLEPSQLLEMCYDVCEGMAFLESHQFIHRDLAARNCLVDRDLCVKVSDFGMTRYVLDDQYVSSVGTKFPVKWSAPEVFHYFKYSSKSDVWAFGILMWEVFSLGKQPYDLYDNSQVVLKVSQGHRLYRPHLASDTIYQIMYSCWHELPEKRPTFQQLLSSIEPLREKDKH
As to conditions: at 0.1 µM.

In assay [15] the target is T1, Cytoplasmic tyrosine-protein kinase BMX (Homo sapiens). Particulars: at 1 µM.
In assay [16] the target is Protein-tyrosine kinase 6 (Homo sapiens) (UniProt Q13882). As to conditions: at 0.1 µM.
The target is the same in assay [17]. Particulars: at 1 µM.
The target of assay [18] is Tyrosine-protein kinase BTK (Homo sapiens) (UniProt Q06187). As to conditions: at 0.1 µM.
Assay [19] shares this target. As to conditions: at 1 µM.
Assay [20] deals with Tyrosine-protein kinase CSK (Homo sapiens) (UniProt P41240). As to conditions: at 0.1 µM.
Tyrosine-protein kinase CSK (Homo sapiens), sequence (P41240 2-450 limits assumed): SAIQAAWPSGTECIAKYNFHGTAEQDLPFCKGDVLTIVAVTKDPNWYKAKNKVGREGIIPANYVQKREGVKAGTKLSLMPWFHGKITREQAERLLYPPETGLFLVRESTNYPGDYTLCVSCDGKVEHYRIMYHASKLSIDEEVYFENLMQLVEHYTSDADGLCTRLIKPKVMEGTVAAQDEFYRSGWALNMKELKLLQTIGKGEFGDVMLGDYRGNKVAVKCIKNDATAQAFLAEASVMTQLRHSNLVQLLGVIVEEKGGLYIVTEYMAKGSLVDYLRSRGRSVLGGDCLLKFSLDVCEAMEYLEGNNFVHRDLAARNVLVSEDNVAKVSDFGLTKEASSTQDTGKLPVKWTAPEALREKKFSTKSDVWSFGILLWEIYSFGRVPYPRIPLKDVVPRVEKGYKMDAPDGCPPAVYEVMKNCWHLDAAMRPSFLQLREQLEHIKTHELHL

Protein-tyrosine kinase 6 (Homo sapiens), sequence (Q13882 whole entry, looked up): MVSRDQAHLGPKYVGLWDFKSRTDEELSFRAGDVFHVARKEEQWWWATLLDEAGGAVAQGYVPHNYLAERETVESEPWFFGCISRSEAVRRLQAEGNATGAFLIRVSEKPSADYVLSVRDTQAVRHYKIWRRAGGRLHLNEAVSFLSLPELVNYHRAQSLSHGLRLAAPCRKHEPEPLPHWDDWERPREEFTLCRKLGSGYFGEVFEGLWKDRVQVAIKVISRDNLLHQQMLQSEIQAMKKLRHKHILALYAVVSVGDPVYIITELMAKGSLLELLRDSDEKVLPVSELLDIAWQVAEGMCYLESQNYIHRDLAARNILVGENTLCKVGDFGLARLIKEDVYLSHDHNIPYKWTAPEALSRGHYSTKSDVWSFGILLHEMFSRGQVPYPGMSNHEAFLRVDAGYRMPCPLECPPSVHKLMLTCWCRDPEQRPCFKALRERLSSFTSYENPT
Tyrosine-protein kinase ABL2 (Homo sapiens), sequence (P42684 whole entry): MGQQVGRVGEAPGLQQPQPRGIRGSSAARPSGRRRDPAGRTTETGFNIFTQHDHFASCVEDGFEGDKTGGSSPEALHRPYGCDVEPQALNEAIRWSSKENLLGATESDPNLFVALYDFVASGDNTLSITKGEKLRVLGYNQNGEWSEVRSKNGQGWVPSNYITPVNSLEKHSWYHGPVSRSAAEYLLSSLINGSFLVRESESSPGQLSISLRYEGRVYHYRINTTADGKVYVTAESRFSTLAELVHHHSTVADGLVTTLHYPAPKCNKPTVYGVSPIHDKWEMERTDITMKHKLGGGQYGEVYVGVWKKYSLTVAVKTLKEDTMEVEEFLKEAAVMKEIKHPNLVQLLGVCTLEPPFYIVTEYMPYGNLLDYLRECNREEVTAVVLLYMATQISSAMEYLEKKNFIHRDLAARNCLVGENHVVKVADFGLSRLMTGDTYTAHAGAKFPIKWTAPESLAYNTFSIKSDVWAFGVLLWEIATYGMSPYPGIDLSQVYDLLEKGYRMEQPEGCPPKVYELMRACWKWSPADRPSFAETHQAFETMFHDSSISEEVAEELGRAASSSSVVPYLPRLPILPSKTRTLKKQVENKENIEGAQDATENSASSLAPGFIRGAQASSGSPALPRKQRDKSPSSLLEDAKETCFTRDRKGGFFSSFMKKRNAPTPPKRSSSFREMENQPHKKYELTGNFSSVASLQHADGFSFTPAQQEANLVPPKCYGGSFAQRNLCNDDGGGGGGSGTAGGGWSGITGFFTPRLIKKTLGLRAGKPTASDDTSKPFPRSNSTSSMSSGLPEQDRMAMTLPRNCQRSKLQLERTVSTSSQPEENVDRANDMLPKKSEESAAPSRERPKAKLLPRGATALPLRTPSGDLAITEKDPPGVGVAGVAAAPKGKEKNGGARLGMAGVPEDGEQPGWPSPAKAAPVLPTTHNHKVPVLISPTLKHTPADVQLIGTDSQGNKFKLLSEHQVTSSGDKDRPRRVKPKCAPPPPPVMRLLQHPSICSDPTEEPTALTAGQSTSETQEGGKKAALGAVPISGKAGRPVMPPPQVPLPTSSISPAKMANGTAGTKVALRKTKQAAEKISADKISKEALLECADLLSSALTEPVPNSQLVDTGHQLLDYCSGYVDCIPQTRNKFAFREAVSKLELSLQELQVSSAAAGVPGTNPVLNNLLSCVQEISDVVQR
Tyrosine-protein kinase Blk (Homo sapiens), sequence (P51451 2-505 limits assumed): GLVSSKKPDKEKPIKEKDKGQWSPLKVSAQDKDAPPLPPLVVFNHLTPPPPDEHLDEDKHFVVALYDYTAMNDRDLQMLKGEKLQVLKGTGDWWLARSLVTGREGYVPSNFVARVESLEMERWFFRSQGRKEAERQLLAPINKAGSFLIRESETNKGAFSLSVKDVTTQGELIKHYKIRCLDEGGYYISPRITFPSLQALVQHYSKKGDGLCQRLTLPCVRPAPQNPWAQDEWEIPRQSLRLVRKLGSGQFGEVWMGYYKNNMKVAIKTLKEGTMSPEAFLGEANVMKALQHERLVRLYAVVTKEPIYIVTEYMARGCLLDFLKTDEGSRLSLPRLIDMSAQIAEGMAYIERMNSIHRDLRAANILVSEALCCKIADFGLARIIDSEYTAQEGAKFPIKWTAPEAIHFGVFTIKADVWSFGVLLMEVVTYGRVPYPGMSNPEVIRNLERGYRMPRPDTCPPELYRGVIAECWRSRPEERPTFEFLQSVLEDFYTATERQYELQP
Tyrosine-protein kinase receptor UFO (Homo sapiens), sequence (P30530 whole entry): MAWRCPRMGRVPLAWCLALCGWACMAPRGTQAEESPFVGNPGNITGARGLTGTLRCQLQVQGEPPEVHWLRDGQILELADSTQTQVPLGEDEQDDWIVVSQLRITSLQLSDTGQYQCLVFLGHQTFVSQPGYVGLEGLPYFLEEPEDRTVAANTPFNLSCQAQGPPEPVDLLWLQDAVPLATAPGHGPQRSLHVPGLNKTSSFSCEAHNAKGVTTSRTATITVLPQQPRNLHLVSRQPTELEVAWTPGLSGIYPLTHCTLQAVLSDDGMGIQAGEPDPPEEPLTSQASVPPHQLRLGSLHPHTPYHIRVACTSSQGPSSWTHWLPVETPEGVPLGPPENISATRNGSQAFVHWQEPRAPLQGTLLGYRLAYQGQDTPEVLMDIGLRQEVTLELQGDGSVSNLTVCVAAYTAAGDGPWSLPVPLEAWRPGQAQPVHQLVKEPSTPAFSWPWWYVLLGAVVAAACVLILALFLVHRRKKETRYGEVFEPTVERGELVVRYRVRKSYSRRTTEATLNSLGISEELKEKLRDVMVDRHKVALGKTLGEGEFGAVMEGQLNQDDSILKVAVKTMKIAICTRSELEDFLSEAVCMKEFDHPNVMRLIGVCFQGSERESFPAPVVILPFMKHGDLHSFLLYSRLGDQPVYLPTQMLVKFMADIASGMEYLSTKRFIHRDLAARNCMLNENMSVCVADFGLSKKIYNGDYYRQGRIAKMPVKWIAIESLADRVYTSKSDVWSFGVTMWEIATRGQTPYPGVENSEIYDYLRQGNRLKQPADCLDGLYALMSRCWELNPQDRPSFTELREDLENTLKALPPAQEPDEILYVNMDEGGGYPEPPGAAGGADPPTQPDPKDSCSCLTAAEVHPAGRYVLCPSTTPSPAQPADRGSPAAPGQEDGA
Tyrosine-protein kinase BTK (Homo sapiens), sequence (Q06187 whole entry): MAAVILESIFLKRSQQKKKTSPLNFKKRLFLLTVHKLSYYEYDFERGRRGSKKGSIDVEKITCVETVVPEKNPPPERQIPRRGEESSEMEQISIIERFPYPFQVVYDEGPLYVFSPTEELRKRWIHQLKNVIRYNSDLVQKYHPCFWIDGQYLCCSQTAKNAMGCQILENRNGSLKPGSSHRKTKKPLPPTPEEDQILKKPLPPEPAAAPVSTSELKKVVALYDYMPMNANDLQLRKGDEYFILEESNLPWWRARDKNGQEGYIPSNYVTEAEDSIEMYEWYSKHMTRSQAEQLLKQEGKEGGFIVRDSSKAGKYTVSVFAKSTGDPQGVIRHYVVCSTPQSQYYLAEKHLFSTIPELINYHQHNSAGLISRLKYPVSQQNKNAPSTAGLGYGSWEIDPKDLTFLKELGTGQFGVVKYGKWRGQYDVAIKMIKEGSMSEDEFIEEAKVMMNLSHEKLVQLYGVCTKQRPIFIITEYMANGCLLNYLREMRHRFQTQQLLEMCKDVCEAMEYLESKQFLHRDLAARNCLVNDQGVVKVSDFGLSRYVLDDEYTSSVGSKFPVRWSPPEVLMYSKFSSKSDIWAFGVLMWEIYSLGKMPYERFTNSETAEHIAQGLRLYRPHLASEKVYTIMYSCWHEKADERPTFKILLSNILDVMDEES

Consider `COc1cc(/C=N/Nc2ncnc3c2cnn3C(C)C)ccc1O`, for which the inhibition in assay [1] is 47.8%; in assay [2], 37%; in assay [3], 82.2%; in assay [4] it was 23.3%; in assay [5], 73.7%; in assay [6], 0.72%. Also, the inhibition in assay [7] was 4.12%; in [8], 16.7%; in [9], 68.5%; in [10], -0.67%; in assay [11], -0.23%; in [12] it was 4.73%. In addition, the inhibition in assay [13] is 45%; in assay [14] it was 2.71%; in [15], 17.1%; in assay [16], 1.02%; in [17] it was 4.8%; in assay [18] it was -0.92%. Besides, the results for the inhibition in [19] and in assay [20] were 0.84% and 0.38%, respectively.

`CN(C)C(=O)O[C@@H]1CN[C@@H](C#Cc2cc3ncnc(Nc4ccc(OCc5cccc(F)c5)c(Cl)c4)c3s2)C1`: the inhibition was -0.07% in assay [1]; 1.53% in assay [2]; 3.44% in assay [3]; 1.35% in [4]; 6.2% in [5]; 1.27% in [6]. For the same compound, the inhibition is 1.3% in [7]; 1.71% in assay [8]; 8.08% in [9]; -0.96% in assay [10]; 2.48% in assay [11]; 2.22% in [12]. Besides, the inhibition in assay [13] is 3.83%; in [14], 1.11%; in assay [15], 3.41%; in assay [16], -0.15%; in assay [17] it was 2.41%; in assay [18], -0.22%. The figures for the inhibition in [19] and in assay [20] were 1.84% and -1.53%, respectively.

`Nc1ccc(C#Cc2cncnc2Nc2ccc(OCc3cccc(F)c3)c(Cl)c2)cc1`: the inhibition in assay [1] amounted to 1.84%; in [2], 1.89%; in assay [3] it was 2.12%; in [4] it was 3.72%; in assay [5] it was 4%; in assay [6] it was 3.7%. Moreover, the inhibition in [7] is 3.34%; in assay [8] it was 3.43%; in [9], 4.12%; in assay [10], -4.2%; in [11] it was -3.04%; in [12], 2.28%. Besides, the inhibition in assay [13] was 3.41%; in assay [14] it was 4.02%; in assay [15], 2.63%; in assay [16], 0.17%; in [17], 4.63%; in assay [18], -0.24%. Also, the figures for the inhibition in [19] and in [20] were 1.11% and -1.23%, respectively.

For the compound `Cc1ccc(O)cc1Nc1ccnc2ccc(S(C)(=O)=O)cc12`, the inhibition in [1] stood at 18.4%; in assay [2], 94.9%; in assay [3], 96.8%; in assay [4], 81.3%; in [5], 85.5%; in assay [6], 2.56%. In addition, the inhibition in assay [7] was 8.35%; in assay [8], 80.8%; in [10], -7.59%; in assay [12] it was 42.8%; in [13], 91.4%; in assay [14], 76.5%. Besides, the inhibition amounted to 93.2% in [15]; 95.3% in assay [16]; 103% in assay [17]; 63.8% in assay [18]; 77.3% in [19]; 70.3% in assay [20].

As for `CCS(=O)(=O)c1ccc(OC)c(Nc2ncc(-c3cccc(OC)c3)o2)c1`, the inhibition is 26.5% in [1]; 48.5% in assay [2]; 86.3% in [3]; 29.8% in [4]; 77.7% in assay [5]; 2.9% in assay [6]. The inhibition in assay [7] was 8.1%; in assay [8], 27.3%; in assay [9], 72.6%; in assay [10], -3.48%; in assay [11], -1.98%; in assay [12], 10.4%. Besides, the inhibition in assay [13] was 64.3%; in assay [14], -2.1%; in assay [15], 25.9%; in assay [16], 6.68%; in [17], 40.7%; in [18], 3.67%. Further, the figures for the inhibition in assay [19] and in [20] were 21.6% and -0.51%, respectively.

For `COc1cc(Nc2nccc(-c3cnn4ncccc34)n2)cc(OC)c1`, the inhibition stood at 40.3% in assay [1]; 13.7% in [2]; 59.6% in assay [3]; 9.67% in assay [4]; 62.7% in assay [5]; 5.68% in assay [6]. Further, the inhibition in assay [7] turned out to be 44.8%; in assay [8], 10.5%; in [9] it was 69.6%; in assay [10], 2%; in assay [11], 20.7%; in [12] it was 2%. The inhibition in assay [13] was 24.8%; in assay [14], 7.04%; in [15], 31.3%; in assay [16] it was 0.23%; in assay [17], 17.6%; in assay [18], 1.94%. For the same compound, the inhibition in assay [19] came out at 11.3%; in assay [20], 2.91%.

For `Nc1nccc(-c2c(-c3ccc(F)cc3)nn3cc(C(F)(F)F)ccc23)n1`, the inhibition was 1.21% in assay [1]; 1.01% in [2]; -0.43% in [3]; 0.6% in assay [4]; 0.4% in assay [5]; 3.84% in assay [6]. Besides, the inhibition was found to be 5.16% in [7]; 2.16% in [8]; 3.62% in [9]; 0.67% in assay [10]; 5.17% in assay [11]; 0.6% in assay [12]. In addition, the inhibition in assay [13] was 1.08%; in assay [14], -1.09%; in [15] it was 0.94%; in assay [16] it was 1.57%; in assay [17] it was -4.29%; in [18], 0.89%. For the same compound, the inhibition in [19] was 0.4%; in [20], -0.9%.
